Settings in all cases: primary human HUVEC with PBMC; actives raise or lower the signal
Read-out in assay [1]: Monocyte Chemoattractant Protein-1 (MCP1), CCL2 (gene 6347)
The assay is described as follows: BSK_LPS_MCP1: BioMAP Diversity Plus: LPS Assay for Monocyte Chemoattractant Protein-1 (MCP1) Biomarker Activity (AID 2283081).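 On AC50: co-culture stimulated with LPS; secreted MCP-1 protein quantified by ELISA in culture supernatant.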 In outline:
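Secreted MCP-1 read by ELISA at 24 h post-dosing in an LPS-activated co-culture of endothelial cells with peripheral blood mononuclear cells. Fits run in both directions, DMSO as baseline; parallel SRB staining tracks overt cytotoxicity.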

Assay [2] can be described thus: BSK_LPS_PGE2: BioMAP Diversity Plus: LPS Assay for Prostaglandin E2 (PGE2) Biomarker Activity (AID 2283082). The method, boiled down: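 PGE2 release measured by ELISA in an LPS-activated co-culture of human umbilical vein endothelial cells and peripheral blood mononuclear cells, read at 24 h post-dosing. DMSO served as baseline for bidirectional curve fitting.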
Read-out in assay [3]: Macrophage colony-stimulating factor (MCSF), CSF1 (gene 1435)
The experiment in a line: BSK_LPS_MCSF: BioMAP Diversity Plus: LPS Assay for Macrophage colony-stimulating factor (MCSF) Biomarker Activity (AID 2283083). In outline:
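Bidirectional fitting against DMSO was applied to M-CSF levels read by ELISA at 24 h post-dose. The system pairs human umbilical vein endothelium with peripheral blood mononuclear cells; parallel SRB staining tracked cytotoxicity.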

Read-out in assay [4]: Tissue Factor, F3 (gene 2152)
The experiment in a line: BSK_LPS_TissueFactor: BioMAP Diversity Plus: LPS Assay for Tissue Factor Biomarker Activity (AID 2283084). The method, boiled down:
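Compound was added to an endothelial cell/PBMC co-culture, and after 24 h tissue factor (CD142) was read by ELISA. Gain or loss of signal was fitted against a DMSO baseline, and parallel SRB staining (560 nm) tracked overt cytotoxicity.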

Read-out in assay [5]: Tumor necrosis factor (Homo sapiens) (UniProt P01375)
The assay is described as follows: BSK_LPS_TNFa: BioMAP Diversity Plus: LPS Assay for Tumour Necrosis Factor alpha (TNFa) Biomarker Activity (AID 2283085).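 On AC50: TNFa protein level quantified by ELISA in the co-culture.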 In outline:
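TNFa was quantified by ELISA in LPS-activated co-cultures of human endothelial cells and PBMC, 24 h post-dosing. Both increases and decreases versus DMSO were fitted.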

Read-out in assay [6]: Vascular cell adhesion molecule 1 (VCAM1), VCAM1 (gene 7412)
The experiment in a line: BSK_LPS_VCAM1: BioMAP Diversity Plus: LPS Assay for Vascular cell adhesion molecule 1 (VCAM1) Biomarker Activity (AID 2283086). The method, boiled down: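 VCAM-1 quantified by ELISA in an LPS-activated co-culture of human endothelial cells and peripheral blood mononuclear cells, read 24 h post-treatment. Fitted in both directions versus DMSO; parallel SRB staining flags overt cytotoxicity.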

Read-out in another assay: CD38, CD38 (gene 952)
The assay is described as follows: BSK_SAg_CD38: BioMAP Diversity Plus: SAg Assay for CD38 Biomarker Activity (AID 2283087). In outline: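 CD38 quantified by ELISA (fluorescence) in a superantigen-activated endothelial cell–PBMC co-culture at 24 h post-dose. Activity fitted in both directions relative to DMSO; parallel SRB and Alamar Blue cytotoxicity read-outs.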

Read-out in the next assay: CD40, CD40 (gene 958)
The experiment in a line: BSK_SAg_CD40: BioMAP Diversity Plus: SAg Assay for CD40 Biomarker Activity (AID 2283088). The method, boiled down: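 CD40 is measured by fluorescence ELISA in an endothelial/PBMC primary human co-culture at 24 h post-dose. Fitting is bidirectional, DMSO baseline. Parallel SRB staining (560 nm) flags cytotoxicity.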

Read-out in the next assay: CD69, CD69 (gene 969)
The experiment in a line: BSK_SAg_CD69: BioMAP Diversity Plus: SAg Assay for CD69 Biomarker Activity (AID 2283089).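 On AC50: cell surface CD69 protein quantified by ELISA with fluorescence detection.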 In outline:
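ELISA, fluorescence read-out: CD69 on human umbilical vein endothelial cell + PBMC co-culture, 24 h post-dosing. Gain or loss of signal fitted bidirectionally against DMSO baseline.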

Read-out in assay [7]: Monocyte Chemoattractant Protein-1 (MCP1), CCL2 (gene 6347)
The assay is described as follows: BSK_SAg_MCP1: BioMAP Diversity Plus: SAg Assay for Monocyte Chemoattractant Protein-1 (MCP1) Biomarker Activity (AID 2283090). In outline: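 Values derive from bidirectional fitting of ELISA-measured MCP1 against DMSO controls. Readings were taken 24 h after dosing human vascular endothelial cells co-cultured with peripheral blood mononuclear cells under superantigen stimulation.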

Activity calls are given as the source filed them. How the source made its calls: active means hit-call score of the fitted dose curve at least 0.9, where 1 is the maximum; inactive means score below 0.9.

Chain of Tumor necrosis factor (Homo sapiens) (P01375 whole entry, looked up): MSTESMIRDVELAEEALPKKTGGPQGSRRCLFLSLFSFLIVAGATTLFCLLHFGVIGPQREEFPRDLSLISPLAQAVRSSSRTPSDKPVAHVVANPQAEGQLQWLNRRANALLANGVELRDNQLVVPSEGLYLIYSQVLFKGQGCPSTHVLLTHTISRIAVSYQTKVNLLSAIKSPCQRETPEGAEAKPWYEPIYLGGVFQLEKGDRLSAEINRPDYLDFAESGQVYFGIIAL

By AC50 is commonly meant the midpoint of the concentration-response curve, whichever way the signal moves. As for `Oc1ccc(C(c2ccc(O)cc2)(C(F)(F)F)C(F)(F)F)cc1`, the AC50 is 27.5 µM (active) in assay [1]; 19.6 µM (active) in assay [2]; 20.1 µM (active) in assay [3]; 37.9 µM (active) in assay [4]; 21.5 µM (active) in assay [5]; 23.9 µM (active) in [6]. The AC50 was 20.6 µM (active) in the assay with CD38, CD38 (gene 952); 18.3 µM (active) with CD40, CD40 (gene 958); 26.6 µM (active) with CD69, CD69 (gene 969); 26.5 µM (active) in [7].

For `N#Cc1ccc(N(CC(N)=O)CC(F)(F)F)cc1C(F)(F)F`, the outcome in assay [1], in [2], in assay [3], in [4], in [5] and in assay [6] was inactive. For the same compound, the outcome was “inactive” in the assay with CD38, CD38 (gene 952); “inactive” with CD40, CD40 (gene 958); “inactive” with CD69, CD69 (gene 969); “inactive” in assay [7].

`Cc1ccccc1CO[C@@H]1C[C@@]2(C(C)C)CC[C@]1(C)O2`: the outcome is “inactive” in [1]; “inactive” in [3]; “inactive” in [4]; “inactive” in assay [5]; “inactive” in assay [6]; “inactive” with CD38, CD38 (gene 952). Besides, the outcome is “inactive” in the assay with CD40, CD40 (gene 958); “inactive” with CD69, CD69 (gene 969); “inactive” in assay [7].

On to `CCCCCCOC(=O)c1ccccc1C(=O)OCCCCCC`, for which the half-maximal activity concentration (AC50) in [1] is 34.9 µM (active); in [3] it was 20 µM (active); in [6], 20 µM (active); with CD38, CD38 (gene 952), 32.1 µM (active); with CD40, CD40 (gene 958) it was 32.9 µM (active). In addition, the outcome in [4] is “inactive”; in assay [5], “inactive”; in the assay with CD69, CD69 (gene 969) it was “inactive”; in assay [7], “inactive”.

Take `CCC(C)(c1ccc(O)cc1)c1ccc(O)cc1`: the result in assay [1], in [4] and in assay [5] was inactive. The AC50 in assay [3] is 20 µM (active); in assay [6] it was 20 µM (active); with CD38, CD38 (gene 952), 25.6 µM (active); in the assay with CD40, CD40 (gene 958), 20 µM (active); with CD69, CD69 (gene 969), 20 µM (active); in assay [7] it was 20 µM (active).

As for `Clc1ccc(Cl)cc1`, the outcome in assay [1] was “inactive”; in assay [3] it was “inactive”; in assay [4], “inactive”; in assay [5], “inactive”; in assay [6], “inactive”; in the assay with CD38, CD38 (gene 952) it was “inactive”. Besides, the outcome with CD40, CD40 (gene 958) is “inactive”; with CD69, CD69 (gene 969) it was “inactive”; in assay [7], “inactive”.

On to `CCC(C)c1cc([N+](=O)[O-])cc([N+](=O)[O-])c1O` (stereo not given), for which the AC50 is 15 µM (active) in [1]; 20 µM (active) in assay [3]; 20 µM (active) in assay [6]; 18.7 µM (active) in the assay with CD38, CD38 (gene 952); 14.3 µM (active) with CD40, CD40 (gene 958); 12.4 µM (active) with CD69, CD69 (gene 969). The AC50 in assay [7] was 23.5 µM (active). The result in assay [4] and in [5] was inactive.

In the case of `O=C(NC(=O)c1c(F)cccc1F)Nc1cc(Cl)c(OC(F)(F)C(F)F)c(Cl)c1`, the outcome in assay [1] was “inactive”; in assay [3], “inactive”; in assay [4], “inactive”; in assay [6], “inactive”; with CD38, CD38 (gene 952) it was “inactive”; in the assay with CD40, CD40 (gene 958), “inactive”. Also, the outcome was “inactive” with CD69, CD69 (gene 969) and “inactive” in assay [7]. Also, in assay [5], the AC50 was 0.401 µM (active).

Turning to `c1ccc(-c2ccccc2)cc1`, the outcome in [1] is “inactive”; in [3], “inactive”; in [4], “inactive”; in assay [5], “inactive”; in assay [6], “inactive”; with CD38, CD38 (gene 952), “inactive”. Further, the outcome in the assay with CD40, CD40 (gene 958) is “inactive”; with CD69, CD69 (gene 969) it was “inactive”; in assay [7], “inactive”.

Regarding `Clc1ccc(C(c2ccccc2Cl)C(Cl)(Cl)Cl)cc1` (stereo not given), the AC50 in [1] was 21.6 µM (active); in assay [3], 18.3 µM (active); in assay [4], 23.4 µM (active); in assay [5] it was 23.8 µM (active); in assay [6], 19.2 µM (active); in the assay with CD38, CD38 (gene 952), 20.1 µM (active). Further, the half-maximal activity concentration (AC50) with CD40, CD40 (gene 958) is 14.1 µM (active); with CD69, CD69 (gene 969) it was 23.2 µM (active); in [7], 21.5 µM (active).

`O=C(N[C@H]1CN2CCC1CC2)c1cc2ccoc2cn1`: the outcome was “inactive” in assay [1]; “inactive” in [3]; “inactive” in [4]; “inactive” in assay [5]; “inactive” in assay [6]; “inactive” with CD38, CD38 (gene 952). Further, the outcome with CD40, CD40 (gene 958) is “inactive”; with CD69, CD69 (gene 969) it was “inactive”; in assay [7], “inactive”.

`CCSC(=O)N(CC)C1CCCCC1`: the outcome was “inactive” in [1]; “inactive” in assay [3]; “inactive” in assay [4]; “inactive” in assay [5]; “inactive” in [6]; “inactive” with CD38, CD38 (gene 952). Besides, the outcome with CD40, CD40 (gene 958) was “inactive”; with CD69, CD69 (gene 969), “inactive”; in [7] it was “inactive”.

Regarding `CCOP(=S)(OCC)SCSC(C)(C)C`, the outcome in assay [1] is “inactive”; in assay [3], “inactive”; in assay [4] it was “inactive”; in assay [6], “inactive”; with CD38, CD38 (gene 952), “inactive”; with CD40, CD40 (gene 958) it was “inactive”. Also, the outcome was “inactive” with CD69, CD69 (gene 969) and “inactive” in assay [7]. For the same compound, the half-maximal activity concentration (AC50) in [5] was 35.2 µM (active).

As to `ClC1=C(Cl)[C@]2(Cl)[C@@H]3[C@@H](Cl)[C@H]4O[C@H]4[C@@H]3C1(Cl)C2(Cl)Cl`, the outcome in assay [1] was “inactive”; in assay [3], “inactive”; in assay [4], “inactive”; in [6], “inactive”; with CD69, CD69 (gene 969), “inactive”; in [7], “inactive”. The AC50 is 2.42 µM (active) in assay [5]; 8.15 µM (active) in the assay with CD38, CD38 (gene 952); 11.6 µM (active) with CD40, CD40 (gene 958).

On to `Cc1cc(-c2ccc(N)c(C)c2)ccc1N`, for which the outcome in assay [1] is “inactive”; in [3], “inactive”; in assay [4] it was “inactive”; in assay [5], “inactive”; in [6], “inactive”; in the assay with CD38, CD38 (gene 952) it was “inactive”. Also, the outcome is “inactive” in the assay with CD40, CD40 (gene 958); “inactive” in the assay with CD69, CD69 (gene 969); “inactive” in assay [7].

With `CN(C)CCO`, the outcome in assay [1] is “inactive”; in assay [3] it was “inactive”; in assay [4] it was “inactive”; in assay [5], “inactive”; in assay [6], “inactive”; with CD38, CD38 (gene 952), “inactive”. For the same compound, the outcome with CD40, CD40 (gene 958) is “inactive”; with CD69, CD69 (gene 969) it was “inactive”; in [7], “inactive”.

Regarding `Cc1cccc([N+](=O)[O-])c1`, the outcome in assay [1] was “inactive”; in [3], “inactive”; in assay [4] it was “inactive”; in assay [5], “inactive”; in assay [6], “inactive”; in the assay with CD38, CD38 (gene 952), “inactive”. For the same compound, the outcome in the assay with CD40, CD40 (gene 958) was “inactive”; with CD69, CD69 (gene 969), “inactive”; in [7] it was “inactive”.

The values above are taken from PubChem BioAssay (EPA / NIEHS).
